# Measured values published in PubChem BioAssay (NCATS).
# Active and inactive are the calls of the source. A call without a number means that no potency is given here. Calls come from the whole dose curve; as a rule, active = well fitted inhibition curve with a large enough effect; inconclusive = small, poorly fitted or top-dose-only effect; inactive = flat fitted curve, though single readings scatter.
# Molecular target: Phosphoglycerate kinase, glycosomal (Trypanosoma brucei brucei) (UniProt P07378)
# Sequence (P07378 whole entry, looked up): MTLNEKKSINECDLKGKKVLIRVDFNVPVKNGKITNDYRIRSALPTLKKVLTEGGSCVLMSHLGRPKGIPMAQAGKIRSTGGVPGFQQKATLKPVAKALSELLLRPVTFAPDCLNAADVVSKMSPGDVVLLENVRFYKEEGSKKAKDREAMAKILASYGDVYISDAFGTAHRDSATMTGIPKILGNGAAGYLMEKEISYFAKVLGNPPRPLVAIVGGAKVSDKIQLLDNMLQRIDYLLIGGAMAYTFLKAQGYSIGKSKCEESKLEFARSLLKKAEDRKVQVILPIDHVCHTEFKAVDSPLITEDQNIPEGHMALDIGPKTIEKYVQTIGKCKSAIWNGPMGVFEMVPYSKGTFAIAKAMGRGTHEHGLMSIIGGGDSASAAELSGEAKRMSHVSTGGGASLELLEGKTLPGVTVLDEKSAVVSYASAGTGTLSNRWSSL
# Assay: qHTS Validation Assay to Find Inhibitors of Phosphoglycerate Kinase (AID 504547)
# Details: enzymatic PGK inhibition, coupled luminescence read-out; series mostly up to 57.5 µM
# Description: NIH Molecular Libraries Probe Production Network [MLPCN]
# NIH Chemical Genomics Center [NCGC]
# PI Name: Malcolm Walkinshaw, University of Edinburgh
# Several species of the Trypanosomatidae family of parasitic protozoans cause a spectrum of diseases
# throughout the tropical and subtropical world. Sleeping sickness, caused by two subspecies of Trypanosoma brucei, is endemic to areas of sub-Saharan Africa, while Chagas disease, a manifestation of Trypanosoma cruzi infection, is prevalent throughout Central and South America. In addition, many species of Leishmania are responsible for a range of cutaneous and visceral diseases, causing ulcers, destructive lesions and kalaazar, a lethal infection of the viscera. Collectively, these organisms infect 30 million people worldwide (~500 million live in endemic areas), and account for ~130,000 deaths annually. Given their debilitating and prevalent nature, trypanosomatid parasites impose a heavy medical, economic and social burden on entire populations, primarily in the developing world. The problem is further exacerbated by the fact that existing treatments have progressed little in the past 50 years, and current drugs show high toxicity and poor efficacy.
# Blood-stream stages of T. brucei are entirely dependent on glycolysis as a source of ATP, and the tricarboxylic acid cycle and oxidative phosphorylation are both repressed. Glycolysis in axenically cultured T. cruzi, representing the intracellular pathogenic stage, is also essential for these parasites. […] Previous studies have shown that the glycolytic enzyme, phosphoglycerate kinase (PGK), is a viable target for drugs to kill these parasites.
# NCGC Assay Protocol Summary:
# Briefly, 3ul of substrate/PGK buffer (columns 1,2,5-48) are dispensed into Greiner white solid bottom 1536-well assay plates; columns 3-4 receive only TEA buffer as 0x PGK controls. Compounds are then transferred via Kalypsys pin tool equipped with 1536-pin array (10nl slotted pins, V&P Scientific, San Diego, CA). Following addition of compound, 1ul of GAPDH (100nM final concentration, all columns) is added to initiate the reaction (this upstream coupling enzyme is necessary for in-well production of PGK substrate, 1,3-bisphosphoglycerate (1,3-BPG), which is unstable and not commercially available). The plates are then incubated at room temperature for 60 minutes. Kinase-Glo Plus reagent is added (2ul) and plates incubated for 10 minutes, before being transferred to a ViewLux high-throughput CCD imager (PerkinElmer) wherein single end-point measurements of luminescence are acquired using a clear filter. All reagents are diluted in an assay buffer consisting of 100mM TEA (pH 7.6), 5mM MgCl2 and 0.01% Tween-20.
# Potency is the fitted concentration of half-maximal effect.
row,Structure (SMILES),Potency
1,O=c1cc(N2CCOCC2)oc2c(-c3ccccc3)cccc12,inactive
2,O=C1c2ccccc2-c2n[nH]c3cccc1c23,inactive
3,O=C1NC(=O)C(c2ccccc2[N+](=O)[O-])=C1Nc1ccc(O)c(Cl)c1,inactive
4,CC1(C)C(=O)N(CCN2CCC(C(=O)c3ccc(F)cc3)CC2)c2ccccc21,inactive
5,Nc1ccn([C@@H]2O[C@H](CO)[C@@H](O)C2O)c(=O)n1 (some centres not stated),inactive
6,C[C@@H](N)C1CCC(C(=O)Nc2ccncc2)CC1 (some centres not stated),inactive
7,OC(CN1CCN(c2cccc(Cl)c2)CC1)C(c1ccccc1)c1ccccc1 (configuration not stated),inactive
8,Nc1nc(OCc2ccccc2)c2[nH]cnc2n1,inactive
9,CN(C)CCCC1(c2ccc(F)cc2)OCc2cc(C#N)ccc21 (configuration not stated),inactive
10,O=C(O)c1cccnc1Nc1cccc(C(F)(F)F)c1,inactive
11,Oc1ccc2ccccc2c1SSc1c(O)ccc2ccccc12,inactive
12,NCCCCNCCCN,inactive
13,O=C(CCc1ccc(O)cc1)c1c(O)cc(O)cc1O,inactive
14,O=c1c(O)c(-c2cc(O)c(O)c(O)c2)oc2cc(O)cc(O)c12,3.01 µM (active)
15,CC(=O)O[C@H]1C(=O)[C@@]2(C)C([C@H](OC(=O)c3ccccc3)[C@]3(O)C[C@H](OC(=O)[C@H](O)[C@@H](NC(=O)c4ccccc4)c4ccccc4)C(C)=C1C3(C)C)[C@]1(OC(C)=O)CO[C@@H]1C[C@@H]2O (some centres not stated),inactive
16,NNc1nncc2ccccc12,inactive

row,Structure (SMILES),Potency
1,Oc1ccc(-c2nc(-c3ccc(F)cc3)c(-c3ccncc3)[nH]2)cc1,inactive
2,CC(=O)N1CCN(c2ccc(OC[C@H]3CO[C@](Cn4ccnc4)(c4ccc(Cl)cc4Cl)O3)cc2)CC1,inactive
3,NC(=NCc1ccccc1)NC(=O)c1nc(Cl)c(N)nc1N,inactive
4,COc1ccccc1N1CCN(CCN(C(=O)C2CCCCC2)c2ccccn2)CC1,inactive
5,CCOC(=O)C(C)Oc1cccc2c(=O)n(CC(=O)Nc3ccc4c(c3)OCCO4)ccc12 (configuration not stated),inactive
6,Cc1c(OCC(F)(F)F)ccnc1CS(=O)c1nc2ccccc2[nH]1 (configuration not stated),inactive
7,Cc1cc(O)c2c(c1)C(=O)c1cc(O)cc(O)c1C2=O,inactive
8,Nc1nc(N)c(N=O)c(OCC2CCCCC2)n1,inactive
9,COc1ccc2cc([C@H](C)C(=O)O)ccc2c1,inactive
10,CC1(C)NC(=O)N(c2ccc([N+](=O)[O-])c(C(F)(F)F)c2)C1=O,inactive
11,CCN(CC)C(=S)SSC(=S)N(CC)CC,inactive
12,COc1cc2c(cc1OC)C1CC(=O)C(CC(C)C)CN1CC2 (configuration not stated),inactive
13,C[C@H](Cc1ccc(O)c(O)c1)[C@@H](C)Cc1ccc(O)c(O)c1,inactive
14,CC(C)c1ccc2c(c1)c(SC(C)(C)C)c(CC(C)(C)C(=O)O)n2Cc1ccc(Cl)cc1,inactive
15,COc1cc2nc(N3CCN(C(=O)C4CCCO4)CC3)nc(N)c2cc1OC (configuration not stated),inactive
16,O=C(c1ccccc1)c1ccc2n1CCC2C(=O)O (configuration not stated),inactive
